# This is a sample that favours compounds with a hit; in the whole collection about 19% have one here.
# TDP1 cell noCPT = qHTS for Inhibitors of human tyrosyl-DNA phosphodiesterase 1 (TDP1): qHTS in cells in absence of CPT; Potency, µM (highest dose often 46.2 µM), for inactives: top-dose activity change, negative = growth inhibition, actives largely listed as inhibitors; AID 686978, 2013; 15% of 420,000 active; DT40 Tdp1-/- hTDP1 cells, no CPT, ATP luminescence, 48 h; note: potency is the fitted concentration of half-maximal effect; % is set by controls: 0 for no effect and ±100 for the full control effect; nearly all actives have a fitted effect of over 55% in size
#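 Chicken DT40 Tdp1-/- cells stably complemented with human TDP1 were seeded at 400 cells/well with DMSO in place of 20 nM camptothecin. After compound pinning, cells grew at least 48 hr at 37 °C; viability read by CellTiter-Glo luminescence.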
# HepG2 viability = kills HepG2 cells in TGF-b inhibitor counter-screen; AID 588856; Potency, µM (top dose mostly 46.1 µM), for inactives: at the top dose activity change, negative = cytotoxicity, hits mostly cytotoxic; HepG2 CAGA-GFP viability, ATP luminescence, 18 h; 0.76% of 410,000 active; note: potency is the fitted concentration of half-maximal effect
#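 CellTiter-Glo luminescence gave cytotoxicity after 18 hours at 37 degrees C. The cells were HepG2 CAGA-GFP in 1% FBS DMEM, stimulated with 500 pg/mL TGF-beta after compound addition. %Activity was normalised to no-cell wells (complete cell-killing) and DMSO (no toxicity), and curves were fitted and classified.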
# S-ASM inh = blocks human secretory acid sphingomyelinase | AID 504937 | Potency, µM (series often up to 57.5 µM), for inactives: top-dose activity change, negative = inhibition, hits mostly inhibitors | placental ASM, HMU-PC fluorogenic substrate, 60 min | 0.006% of 340,000 active; note: potency is the fitted concentration of half-maximal effect
# Target sequence (P17405 47-631 limits assumed): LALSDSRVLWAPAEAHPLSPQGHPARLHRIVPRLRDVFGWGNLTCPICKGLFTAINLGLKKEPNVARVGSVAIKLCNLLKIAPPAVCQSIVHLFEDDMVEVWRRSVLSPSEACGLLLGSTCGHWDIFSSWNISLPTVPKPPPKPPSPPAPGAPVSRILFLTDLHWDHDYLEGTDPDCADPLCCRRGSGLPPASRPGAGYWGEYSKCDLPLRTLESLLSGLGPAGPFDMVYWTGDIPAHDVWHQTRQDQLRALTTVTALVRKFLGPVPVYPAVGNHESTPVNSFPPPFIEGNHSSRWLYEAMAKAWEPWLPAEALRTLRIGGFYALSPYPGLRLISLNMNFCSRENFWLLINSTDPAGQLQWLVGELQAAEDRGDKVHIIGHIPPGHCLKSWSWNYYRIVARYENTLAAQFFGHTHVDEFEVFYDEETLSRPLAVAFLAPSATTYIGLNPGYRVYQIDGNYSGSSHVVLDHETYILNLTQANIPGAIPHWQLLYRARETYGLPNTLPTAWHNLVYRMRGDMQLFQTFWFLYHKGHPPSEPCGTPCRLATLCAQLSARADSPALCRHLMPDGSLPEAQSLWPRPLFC
#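 Human placenta-derived ASM enzyme was preincubated with compound for 10 minutes at room temperature, then given fluorogenic substrate HMU-PC0 (9 uM final) for 60 minutes at 37 °C; a pH 10 stop preceded fluorescence reading at Ex 386/Em 447 nm.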
# DT40 TDP1 CPT = growth inhibition of DT40 Tdp1-/-;hTDP1 cells with camptothecin (screen for TDP1 inhibitors); chicken DT40 Tdp1-/-;hTDP1 cells + 20 nM CPT, ATP luminescence, 48 h; Potency, µM (doses to about 46.2 µM), for inactives: top-dose activity change, negative = growth inhibition, usual class: inhibitors; AID 686979; 12% of 420,000 active; note: potency is the fitted concentration of half-maximal effect; % is set by controls: 0 for no effect and ±100 for the full control effect; nearly all actives have a fitted effect of over 55% in size
#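 Chicken DT40 Tdp1-/- cells stably complemented with human TDP1 were seeded at 400 cells/well in medium containing 20 nM camptothecin, exposed to pin-transferred compounds, and grown at 37 °C for at least 48 hr. Viability was read as ATP luminescence.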
# IL1B secr inh = inhibitors of inflammasome signaling (IL-1 beta secretion) | THP-1 LPS/ATP IL-1B secretion, AlphaLISA, 16 h; hits give low values | activity change, % at 57.5 µM | 4.7% of 360,000 active | AID 743279; in the data active = activity change below about -50%; inconclusive = mostly about -30% to -49%; note: % is set by controls: 0 for no effect and ±100 for the full control effect
#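 THP-1 cells pretreated 1 hr with compounds (up to 57.5 uM final), then stimulated with LPS (250 ng/mL final) plus ATP (1.25 mM final); secreted IL-1B measured by AlphaLISA after 16 hr, decreased signal indicating inhibition.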
# TGFb inhibitor = inhibitors of TGF-b signaling | 1.2% of 410,000 active | AID 588855 | Potency, µM (titrated, usually from 46.1 µM), without a hit: top-dose activity, negative = inhibition, usual class: inhibitors | HepG2 CAGA-GFP TGF-b/SMAD3 reporter, GFP fluorescence, 18 h; TGF-beta stimulated, 500 pg/mL final; note: potency is the fitted concentration of half-maximal effect; % is set by controls: 0 for no effect and ±100 for the full control effect; nearly all actives have a fitted effect of over 65% in size
#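 HEPG2 CAGA-GFP reporter cells (1000/well, DMEM with 1% FBS) received compounds, then recombinant TGF-beta at 500 pg/mL final for 18 hours at 37 degrees C. Per-cell GFP summed per well was normalised to unstimulated and stimulated DMSO controls before curve fitting.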
# * marks the source's active call; other numbers are inactive results; u = inconclusive; x = not tested or not shown; [ ] = dose if it differs, or a comment. Unless noted, calls come from the whole dose curve; as a rule, active = well fitted curve in the direction sought with a large enough effect; inconclusive = small, poorly fitted or top-dose-only effect, or another doubt; inactive = no such curve, though single readings can be large; an effect the other way counts as inactive or inconclusive.
SMILES,TDP1 cell noCPT,HepG2 viability,S-ASM inh,DT40 TDP1 CPT,IL1B secr inh,TGFb inhibitor
Cc1ccc(CCNC(=O)C2CCN(S(=O)(=O)c3ccc4c(c3)NC(=O)CO4)CC2)cc1,u,-20%,-2%,u,19,-10%
CC(C)C(=O)N1CCN(c2ccccc2NC(=O)c2cccc3ccccc23)CC1,16µM*,0%,-3%,u,15,-1%
CCCCc1ccc(-n2nc3ccc(NC(=O)c4cc5ccccc5o4)cc3n2)cc1,10µM*,-98%,x,u,x,u
O=C(N/N=C/c1ccc(-c2ccccc2[N+](=O)[O-])o1)c1cncc(Br)c1,u,-24%,-7%,u,u,-6%
CCOc1ccc(NC(=O)NCc2ccc3c(c2)CCN3C(C)=O)cc1,-7%,-6%,x,-17%,x,-1%
COc1ccc(NC2=NC(=S)N(c3ccccc3C)C23CCCCC3)cc1,26µM*,4%,-2%,23µM*,-15,13%
CC(=O)Nc1ccc(S(=O)(=O)NCCN2CCNC2=O)cc1Cl,9%,2%,0%,-5%,-2,-4%
CCOc1ccccc1CNC(=O)C1CCN(S(=O)(=O)c2ccc3[nH]c(=O)ccc3c2)CC1,-1%,-19%,x,3%,x,10%
Cc1ccc(C)c(Cn2nnc3c(=O)[nH]c(C4CCCN(S(=O)(=O)Cc5ccccc5)C4)nc32)c1 (stereo not drawn),u,2%,-4%,u,15,32%
CC(C)Nc1ncnc2c1ncn2[C@H]1CN(Cc2cccnc2)C[C@@H](CO)O1,-1%,-1%,x,7%,2,20%
Cc1ccc(S(=O)(=O)c2nc(-c3cccs3)oc2SCc2ccc(F)cc2)cc1,10µM*,-22%,x,16µM*,x,-2%
CCOC(=O)c1c(C)n(C)c2ccc(OCC(O)Cn3nc(C)c(Br)c3C)cc12 (stereo not drawn),18µM*,-12%,u,21µM*,-6,0%
N#CCC(=O)Nc1sc2c(c1C(N)=O)CCCC2,-16%,-1%,5%,-19%,-21,-3%
Cc1noc(C)c1S(=O)(=O)N1CCCC(C(=O)NCCc2ccc(Cl)cc2)C1 (stereo not drawn),u,2%,2%,u,0,7%
C#CCOCCOCCOCCNc1nc(N2CCN(C(=O)CCCCCCCCCCNC(=O)[C@H](CCCCN)n3cc(C)nn3)CC2)nc(N2CCN(C(=O)CCCCCCCCCCNC(=O)[C@H](CCCN=C(N)N)n3cc(C[C@@H](C)CC)nn3)CC2)n1,12µM*,-101%,u,23µM*,-102*,u
Cc1ccn2c(Nc3ccc4c(c3)OCO4)c(-c3ccc(N(C)C)cc3)nc2c1,u,-7%,x,13µM*,x,2%
CN(C(=O)c1cccc(NC(=O)Cc2ccc(NC(=O)C3CCCN(C(=O)CCc4ccccc4)C3)cc2)c1)C1CC1 (stereo not drawn),16µM*,-21%,0%,u,11,-22%
Cc1ccc(CN2C(=O)C(CC(C)C)Nc3ncnc(N4CCN(c5ccccc5)CC4)c32)cc1 (stereo not drawn),21µM*,-21%,7%,15µM*,u,u
COC(=O)COc1cccc(NC(=O)c2cc(OC)cc(OC)c2)c1,-13%,-37%,0%,3%,-100*,-13%
COc1ccc(C2=NN(C(=O)CSc3ncccn3)C(c3ccc(C)cc3)C2)cc1 (stereo not drawn),18µM*,-23%,u,u,-1,u
CC1CCc2nc(-c3cc4c(ccc5ccccc54)oc3=O)sc2C1 (stereo not drawn),-16%,2%,x,9%,x,5%
Oc1ccc(Cl)cc1Nc1nc2ccccc2n2cnnc12,u,-2%,x,-22%,x,-23%
N#C/C(N=Nc1ccccc1O)=N\Nc1ccccc1O,23µM*,-67%,-13%,21µM*,u,u
CCOCCCn1c(C)nc2c(c1=O)c1nc3ccccc3nc1n2-c1ccc(C)cc1,-27%,0%,71%,u,-28,0%
COc1cccc(C(O)c2ncc(-c3cccc4ccccc34)[nH]2)c1 (stereo not drawn),9.2µM*,-28%,x,16µM*,-8,0%
SMILES,TDP1 cell noCPT,HepG2 viability,S-ASM inh,DT40 TDP1 CPT,IL1B secr inh,TGFb inhibitor
O=c1oc2ccccc2c(Nc2ccccc2O)c1[N+](=O)[O-],-16%,0%,-4%,-13%,-18,0%
O=C(N/N=C/C=C/c1ccccc1[N+](=O)[O-])c1cc(-c2cccnc2)nc2ccccc12,21µM*,-42%,-12%,u,-14,-24%
COc1ccccc1Nc1cc(C)nc2c(C)ccc([N+](=O)[O-])c12,-22%,-12%,-17%,-24%,-19,0%
Cc1ccc(N/C(C(Cl)=C(Cl)Cl)=C(/Cl)[N+](=O)[O-])c(C)c1,16µM*,-16%,-1%,23µM*,-18,u
O=C(Cn1nnc(-c2ccccc2)n1)Nc1ccccc1N1CCOCC1,13µM*,-16%,-2%,u,u,-1%
O=C(NCc1ccccc1Cl)c1cc2c(s1)CS(=O)(=O)C2,-1%,-8%,3%,-15%,u,2%
Cc1nn(-c2ccc(F)cc2)c2nc(N)c(C#N)c(-c3cccs3)c12,13µM*,-13%,29%,23µM*,10,11%
CN(C(=O)c1ccc(NC(=O)Cc2ccc(NC(=O)C3CCCN(C(=O)CCc4ccccc4)C3)cc2)cc1)C1CCCC1 (stereo not drawn),21µM*,0%,-7%,23µM*,-8,-22%
Cc1ccc(N2CC(C(=O)NCCN3CCOCC3)CC2=O)cc1 (stereo not drawn),0%,-7%,-2%,-15%,4,-16%
Cc1ccc(Nc2c(-c3ccncc3)nc3ccc(C)cn23)cc1,u,-25%,x,16µM*,x,-15%
COc1cccc(NC(=O)CC2C(=O)NC3CCCCC3N2C(=O)c2ccccc2)c1 (stereo not drawn),-3%,11%,4%,6%,21,8%
CCOC(=O)c1ccc(NC(=O)CN2C(=O)c3cccnc3Oc3ccc(Cl)cc32)cc1,21µM*,-25%,x,u,x,u
CC(C)CNC(=O)NC(=O)CSc1nc2ccccc2n1CC(C)C,23µM*,4%,-5%,u,-9,0%
C/C(=N\N1C(=O)c2ccccc2NC1c1ccccc1)c1ccccc1O (stereo not drawn),7.3µM*,-2%,-1%,4.6µM*,7,u
CS(=O)c1ccccc1-c1nc(-c2ccc([N+](=O)[O-])cc2)no1 (stereo not drawn),-2%,-33%,5%,8%,2,-13%

# Screening data deposited in PubChem BioAssay by National Center for Advancing Translational Sciences (NCATS).
